Screening results from PubChem BioAssay.
Only some compounds are listed: those with a hit (about 5.2% of all), similar ones and a draw of the others.
Sfp inh – blocks B. subtilis Sfp PPTase activity; Biochemical Sfp PPTase activity, qHTS; Potency, µM, for the others: largest response in the series, negative = inhibition, most hits filed as inhibitors; 3.5% of 310,000 active; AID 1490;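 also: the enzyme is Sfp with the accession as filed and its product quenches rhodamine fluorescence; 0% = enzyme reaction without inhibitor and -100% = no enzyme wells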
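Sfp 15 nM + cpd, 15 min RT; start w/ rhodamine-CoA 5 uM, BHQ-2-YbbR 12.5 uM (final); 50 mM Hepes pH 7.6, 10 mM MgCl2, 0.01% NP-40, 0.01% BSA; read 525/598 nm at 0 and 30 min.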
TrxR1 substrate – rat thioredoxin reductase 1 substrate activity; O89049; purified TrxR1 substrate turnover, NADPH consumption readout; Potency, µM (series often up to 114 µM), inactives show at the top dose activity change, negative = substrate turnover; 0.01% of 390,000 active; AID 588456; also: nearly all actives have a fitted effect of over 50% in size
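Rat TrxR1, dispensed at 90 nM, was prereduced with 400 uM NADPH (final) for 5 min at ~22 deg C, then incubated with compound 15 min before 400 uM selenite. A first-read NADPH fluorescence drop versus no-compound background flagged substrates.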
mIDH1 inhibitor – inhibitors of human mutant IDH1 R132H; IDH1-R132H enzyme, NADPH consumption, diaphorase/resazurin fluorescence; 0.093% of 390,000 active; Potency, µM (highest dose often 76.6 µM), without a hit: top-dose activity change, negative = inhibition, most hits filed as inhibitors; O75874; AID 602179; also: nearly all actives have a fitted effect of over 65% in size
Target sequence (O75874 whole entry R132H, stated change not applied): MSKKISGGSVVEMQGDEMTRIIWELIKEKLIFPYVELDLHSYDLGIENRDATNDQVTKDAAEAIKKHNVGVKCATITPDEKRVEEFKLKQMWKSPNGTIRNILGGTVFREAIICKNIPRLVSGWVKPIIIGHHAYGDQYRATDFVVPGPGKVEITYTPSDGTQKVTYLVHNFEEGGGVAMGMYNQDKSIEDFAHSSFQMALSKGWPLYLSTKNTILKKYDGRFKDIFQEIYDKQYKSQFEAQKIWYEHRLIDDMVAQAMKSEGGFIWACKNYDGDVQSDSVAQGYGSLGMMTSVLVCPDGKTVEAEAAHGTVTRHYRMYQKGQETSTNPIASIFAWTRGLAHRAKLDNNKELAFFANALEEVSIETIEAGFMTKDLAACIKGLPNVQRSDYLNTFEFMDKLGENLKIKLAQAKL
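IDH1-R132H (0.5 ug/mL) preincubated 30 min with compound, then NADPH (0.016 mM) and alpha-KG (2 mM) added; 80 min at RT, pH 7.5. Remaining NADPH coupled via diaphorase/resazurin to fluorescence (540/590 nm); concentration-response curves normalized to no-enzyme control.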
VDR inh – blocks the human vitamin D receptor. P11473. VDR-SRC2-3 peptide fluorescence polarization, 2 h. Potency, µM, without a hit: max response, negative = inhibition, most hits filed as inhibitors. 0.93% of 400,000 active
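VDR–SRC2-3 interaction, FP format. Cmpds 23 nl via pintool, brief spin, 2 h ambient incubation.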
rTrxR1 inhibitor – inhibitors of rat thioredoxin reductase 1. O89049. recombinant rTrxR1, NADPH fluorescence consumption, selenite substrate. Potency, µM (series often up to 114 µM), inactives show top-dose activity change, negative = inhibition, actives largely listed as inhibitors. 1% of 390,000 active. AID 588453; also: nearly all actives have a fitted effect of over 65% in size
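Rat TrxR1 (90 nM in the dispensed reagent) was pre-reduced with 400 uM NADPH for 5 min at room temperature, then incubated with compound for 15 min. After 400 uM selenite was added, NADPH fluorescence (Ex 340/Em 450 nm) was followed for 8 min.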
PLK1 PBD block – inhibitors of human PLK1 polo-box domain binding; Plk1 PBD binding of FITC phosphopeptide, fluorescence polarization; Potency, µM, for inactives: max response, negative = inhibition, usual class: inhibitors; 2.8% of 360,000 active; also: series mostly up to about 57 µM; nearly all actives have a fitted effect of over 65% in size
* hit, by the source's call; ? = inconclusive; · = no result shown; [ ] = dose if it differs, or a comment. Calls follow the shape of the dose curve; as a rule, active = well fitted curve in the direction sought with a large enough effect; inconclusive = small, poorly fitted or top-dose-only effect, or another doubt; inactive = no such curve, though single readings can be large; an effect the other way counts as inactive or inconclusive. Unless noted, % is scaled to controls: 0 for no effect and ±100 for the full control effect; potency is read from the fitted curve at half-maximal effect.

SMILES	Sfp inh	TrxR1 substrate	mIDH1 inhibitor	VDR inh	rTrxR1 inhibitor	PLK1 PBD block
N#Cc1cnc(Sc2ccccc2)nc1	9.1%	5.5%[57.1 µM]	5.2%	?	10.5%[57.1 µM]	29.9µM*
COC(=O)C1=C(C)NC(=S)NC1c1ccc(-c2ccccc2C(=O)OC)o1 (stereo not drawn)	?	4.6%[57.1 µM]	6.0%	?	8.0%[57.1 µM]	-24.1%
CCOc1ccccc1NC(=O)C1CCN(S(=O)(=O)c2ccc3[nH]c4c(c3c2)CCCCC4)CC1	·	-1.9%[57.1 µM]	-6.6%	12.2%	9.0%[57.1 µM]	·
C[C@@H]1CN([C@@H](C)CO)S(=O)(=O)c2ccc(-c3ccccc3)cc2O[C@@H]1CN(C)Cc1ccccc1C(=O)O	·	·	1.5%	·	·	0.8%
Nc1nnc(CSCc2ccc(F)cc2)s1	?	3.6%[57.1 µM]	-1.4%	-18.5%	-4.7%[57.1 µM]	18.9µM*
O=C(O)CCn1cnc2onc(-c3ccccc3Cl)c2c1=O	·	-3.2%	22.8%	-13.5%	11.4%	·
CCN(C(=O)COC(=O)/C=C/c1ccc(C)o1)c1c(N)n(Cc2ccccc2)c(=O)[nH]c1=O	·	-4.6%	9.0%	-16.8%	39.8µM*	-13.2%
O=C(NCNC(=O)c1ccccc1)c1ccccc1	6.1%	11.1%	7.5%	6.1%	21.9%	-13.6%
CN(CCc1ccc(Cl)c(Cl)c1)CCN1CCCC1	?	·	·	6.9%	·	·
COc1ccc(/C=N/NC(=O)Nc2cccc3nsnc23)cc1	6.2%	-11.5%[57.1 µM]	8.1%	?	13.9%[57.1 µM]	23.8µM*
Cc1cc(C(=O)NN)c2cc(Br)ccc2n1	15.4%	-9.6%	10.8%	-10.8%	-18.5%	2.3%
CNC[C@H](Cc1ccccc1)NC[C@@H](Cc1cccc2ccccc12)NCCc1ccc(C)cc1	50.1µM*	-1.2%	-2.4%	14.4%	-10.2%	-6.0%
Cc1cc(NC(=O)CSc2ccc(Cl)cc2)no1	?	7.8%	1.4%	?	45.7%	5.32µM*
Cc1ccc(/C=C2\SC(=S)N(NS(=O)(=O)c3ccc(C)cc3)C2=O)cc1	-4.2%	-5.5%	3.2%	8.5%	3.6%	26.7µM*
COC(=O)[C@@]12C[C@@H](CC(=O)NCCc3ccccc3OC)C(=O)N(Cc3ccc4c(c3)OCO4)C1=CCC(C)(C)C2	·	·	·	·	·	6.2%
O=C(N/N=C/c1ccncc1)c1cccc(S(=O)(=O)Nc2ccc(Cl)cc2)c1	56.2µM*	5.3%	5.5%	-1.0%	14.0%	-18.7%
CC(C)CCn1c(=O)c2ccccc2n2c(=S)[nH]nc12	56.2µM*	-4.3%[57.1 µM]	1.6%	-13.1%	-44.6%	-15.5%
CN(Cc1c(C(=O)N/N=C/c2ccccc2)nnn1-c1nonc1N)C1CCCCC1	12.4%	-14.7%	-3.6%	?	-26.0%	29.9µM*
Cc1ccc(Nc2nc(-c3sc(C)nc3C)cs2)cc1	?	10.2%	-0.9%	-14.1%	19.9%	0.7%
CCOC(=O)c1c(NC(=O)c2ccc(C)cc2)sc2c1CC(C)(C)OC2	25.1µM*	1.6%[57.1 µM]	3.5%	-20.9%	24.8%[57.1 µM]	23.8µM*
CCc1nnc(NC(=O)C2CCCCC2)s1	31.6µM*	5.0%	7.7%	9.4%	19.6%	-8.0%
O=C(Cn1ncn2c(cc3ccccc32)c1=O)NCc1ccco1	22.4µM*	11.3%	2.2%	1.5%	?	-11.3%
O=C(O)/C=C/C(=O)Nc1ccc(NC(=O)c2ccccc2)c(Cl)c1	56.2µM*	-1.3%	-9.0%	8.3%	5.0%	-14.3%
COc1ccc(Cl)cc1N(C(=O)c1ccco1)C(C(=O)NC1CCCC1)c1ccncc1 (stereo not drawn)	-0.6%	-1.5%	-22.6%	6.1%	2.8%	-6.1%
CCOc1cc(/C=C(\C#N)C(=O)Nc2cccc(C(=O)O)c2)ccc1OCc1ccccc1Cl	?	4.2%	32.9µM*	?	16.0%	21.2µM*
SMILES	Sfp inh	TrxR1 substrate	mIDH1 inhibitor	VDR inh	rTrxR1 inhibitor	PLK1 PBD block
CCC(=O)Nc1ccc(N2CCOCC2)c(S(=O)(=O)Nc2ccc(Cl)cc2)c1	·	2.5%	-3.5%	?	7.2%	7.52µM*
O=C(NN1C(=O)C2C3C=CC(O3)C2C1=O)c1cccc(O)c1 (stereo not drawn)	44.7µM*	-9.6%	-0.8%	-16.4%	?	-5.7%
Cc1cc(OC(C)C(=O)NCc2ccncc2)c2c(C)cc(=O)oc2c1 (stereo not drawn)	15.8%	34.7%[57.1 µM]	8.5%	-2.0%	16.2%[57.1 µM]	?
O=C(CSc1cccc2cccnc12)OCC(=O)c1ccccc1	9.4%	4.1%	9.9%	20µM*	?	21.2µM*
CCC(=O)N1CCCC1(C)C(=O)NCc1ccc(SC)cc1 (stereo not drawn)	·	·	·	·	·	-14.2%
Cc1cn(C2OC(COC(=O)c3ccccc3)C(OC(=O)c3ccccc3)C2OC(=O)c2ccccc2)c(=O)[nH]c1=O (stereo not drawn)	-10.1%	6.8%	0.5%	4.8%	30.3%	-10.7%
Cc1ccccc1-c1nccc(NCc2cccs2)n1	89.1µM*	·	·	?	·	·
NS(=O)(=O)c1nn2cc(-c3ccccc3)nc2s1	6.1%	·	·	-17.8%	·	·
CC(C)C[C@H](NC(=O)[C@H](Cc1ccccc1)NC(=O)CNC(=O)[C@H](CCC(=O)O)NC(=O)[C@H](CCCNC(=N)N)NC(=O)[C@H](C)NC(=O)[C@H](C)NC(=O)[C@@H](N)CC(=O)O)C(=O)N[C@@H](CC(=O)O)C(=O)N[C@H](C(=O)N[C@@H](CC(C)C)C(=O)N[C@H](C(=O)N[C@H](C(=O)N[C@@H](CC(C)C)C(=O)N[C@@H](Cc1cnc[nH]1)C(=O)N[C@@H](CCCNC(=N)N)C(=O)N[C@@H](C)C(=O)NCC(=O)N[C@@H](C)C(=O)N[C@@H](CCCNC(=N)N)C(=O)O)C(C)C)C(C)C)[C@@H](C)O	7.4%	·	·	16.3%	·	·
O=C(c1cc2ccccc2oc1=O)N1CCN(c2ccc(Cl)cc2)CC1	·	3.6%	-4.6%	-14.4%	15.2%	·
CC(=O)Nc1ccc(OCCOc2ccc(/C=C3/C(=N)N4C=CSC4=NC3=O)cc2)cc1	11.2%	-10.6%	0.0%	?	-15.1%	3.36µM*
CCOc1cc(C(=S)N2CCOCC2)ccc1OC(=O)c1ccc(C)cc1	-9.5%	0.4%	-1.2%	2.9%	26.0%	-19.9%
CCOc1ccc2c(O)csc2c1	50.1µM*	-13.7%	-5.4%	?	-11.8%	?
c1ccc(-c2cccc(N3CC[C@@]4(CCCNC4)C3)c2)cc1	-26.4%	·	·	?	·	·
CCOc1ccc(NS(=O)(=O)c2ccc(NC(=S)NC(C)=O)cc2)cc1	6.3%	-10.6%	-10.0%	14.0%	?	-14.1%
NC(=O)C1CN(C(=O)c2cccc(S(=O)(=O)N3CCc4ccccc43)c2)c2ccccc2O1 (stereo not drawn)	·	-2.6%	3.4%	5.4%	13.8%	-3.2%
Oc1ccc(Br)cc1/C=N/n1c(-c2ccccc2)n[nH]c1=S	56.2µM*	-3.9%	-8.7%	-16.5%	-9.6%	?
COCc1[nH]c(=S)[nH]c(=O)c1C	79.4µM*	8.3%[57.1 µM]	7.9%	10.1%	-11.8%[57.1 µM]	-5.0%
Cc1ccc(-n2nc3c(c2NC(=O)CC(C)C)CS(=O)C3)cc1 (stereo not drawn)	-8.9%	1.1%	4.2%	2.7%	-6.0%	-1.3%
